Test [1] concerns Human papillomavirus type 1a protein E7 (residues 44-93). As to the kind of experiment: small molecules binding HPV E7 44-93 – biochemical, small-molecule microarray, residues 44-93, 635 nm fluorescence, primary screen (AID 1108).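 Further: E7 fragment applied at 1 µg/mL in TBST for 1 h at 4 C; score combines spot fluorescence with its signal to noise ratio.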 To be noted: fluorescence 635 nm, higher = more signal.
Test [2] in a line: hepatitis C replication reporter changes, two-sided – Huh7 cells, luciferase reporter, HCV replication inhibitor project, primary screen (AID 1109).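 Further: huh7 hepatoma cells harbouring a luciferase neomycin HCV replicon reporter; luciferase luminescence as measure of HCV replicon replication; test concentration not given here.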 Conditions: Huh7 HCV replicon luciferase reporter, 48 h; higher = more signal. A general note: A reporter such as luciferase makes a cellular process visible.
The target of test [3] is Left-right determination factor 2 (Homo sapiens) (UniProt O00292). As to the kind of experiment: small molecules binding LEFTY2 protein – biochemical, small-molecule microarray, 635 nm fluorescence scan, primary screen (AID 1110). Conditions: higher = more signal.
Left-right determination factor 2 (Homo sapiens), sequence (O00292 whole entry, looked up): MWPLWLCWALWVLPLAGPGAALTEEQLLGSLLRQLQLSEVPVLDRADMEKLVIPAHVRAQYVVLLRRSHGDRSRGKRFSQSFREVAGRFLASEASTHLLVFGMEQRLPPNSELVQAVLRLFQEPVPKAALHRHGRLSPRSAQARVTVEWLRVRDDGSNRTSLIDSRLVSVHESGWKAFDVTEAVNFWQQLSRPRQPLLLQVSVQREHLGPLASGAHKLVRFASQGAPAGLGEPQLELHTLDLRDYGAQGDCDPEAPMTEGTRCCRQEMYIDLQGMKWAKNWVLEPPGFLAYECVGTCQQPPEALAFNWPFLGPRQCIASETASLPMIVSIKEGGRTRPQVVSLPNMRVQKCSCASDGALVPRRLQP
Test [4] concerns the target Calmodulin-1 (Homo sapiens) (UniProt P0DP23). Nature of the test: small molecules binding calmodulin-1 with EGTA – biochemical, small-molecule microarray, Cy5-labelled CALM1, profiling panel (AID 1111).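 Further: labelled calmodulin applied in Tris saline Tween buffer holding calcium plus EGTA and DTT.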 Conditions: Cy5-CALM1 binding fluorescence, higher = more signal.
The target is the same in test [5]. As to the kind of experiment: small molecules binding Ca-loaded calmodulin-1 – biochemical, small-molecule microarray, Cy5-labelled CALM1, plus calcium, artefact control for SMM control-protein annotation, profiling panel (AID 1112).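 Further: score merges spot fluorescence with signal to noise from triplicate slides.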 Conditions: Cy5-CALM1 binding fluorescence, higher = more signal.
Test [6] can be described thus: probe aWnt5a binding to arrayed compounds – biochemical, biotinylated probe, 635/667 nm fluorescence, primary screen (AID 1113).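 Further: score merges 667 nm fluorescence intensity with signal-to-noise per printed feature.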 Conditions: small-molecule microarray, higher = more signal.
Test [7] is described as follows: probe aShh binding to arrayed compounds – biochemical, biotinylated probe, 635/667 nm fluorescence, primary screen (AID 1114).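 Further: probe is biotin-labelled aShh protein from a stem cell growth factor screen; measures binding of labelled protein to compounds printed on the slide; score merges feature fluorescence at 667 nm with signal-to-noise.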 To be noted: small-molecule microarray, higher = more signal.
Test [8] in a line: probe aNog binding to arrayed compounds – biochemical, biotinylated probe, 635/667 nm fluorescence, primary screen (AID 1115).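 Further: probe is biotinylated aNog protein used at 0.15 µg/mL for 1 h at 4 C; z-score combines 667 nm fluorescence of each spot with its signal to noise.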 Conditions: small-molecule microarray, higher = more signal.
Test [9] has as its target Torsin-1A-interacting protein 1 (Homo sapiens) (UniProt Q5JTV8). As to the kind of experiment: compound microarray binding of lysate hLAP1 – cell lysate, small-molecule microarray, COS7 lysate, 635/667 nm fluorescence, primary screen (AID 1116). To be noted: 635 nm fluorescence, higher = more signal.
Test [10] has as its target Alpha-bungarotoxin (Bungarus multicinctus) (UniProt P60615). As to the kind of experiment: compounds binding labelled alpha-BTX control protein – biochemical, small-molecule microarray, Alexa647 label, 635/667 nm fluorescence, artefact control for SMM control protein annotation, profiling panel (AID 1117). To be noted: alpha-BTX-A647 binding fluorescence, higher = more signal.

The target in a further test is Albumin (Bos taurus) (UniProt P02769). As to the kind of experiment: compounds binding labelled BSA control protein – biochemical, small-molecule microarray, Alexa647 label, 635/667 nm fluorescence, artefact control for SMM control protein annotation, profiling panel (AID 1118).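 Further: score merges 667 nm emission intensity and signal-to-noise per printed compound spot.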 To be noted: BSA-A647 binding, fluorescence 635 nm, higher = more signal.
Albumin (Bos taurus), sequence (P02769 whole entry, looked up): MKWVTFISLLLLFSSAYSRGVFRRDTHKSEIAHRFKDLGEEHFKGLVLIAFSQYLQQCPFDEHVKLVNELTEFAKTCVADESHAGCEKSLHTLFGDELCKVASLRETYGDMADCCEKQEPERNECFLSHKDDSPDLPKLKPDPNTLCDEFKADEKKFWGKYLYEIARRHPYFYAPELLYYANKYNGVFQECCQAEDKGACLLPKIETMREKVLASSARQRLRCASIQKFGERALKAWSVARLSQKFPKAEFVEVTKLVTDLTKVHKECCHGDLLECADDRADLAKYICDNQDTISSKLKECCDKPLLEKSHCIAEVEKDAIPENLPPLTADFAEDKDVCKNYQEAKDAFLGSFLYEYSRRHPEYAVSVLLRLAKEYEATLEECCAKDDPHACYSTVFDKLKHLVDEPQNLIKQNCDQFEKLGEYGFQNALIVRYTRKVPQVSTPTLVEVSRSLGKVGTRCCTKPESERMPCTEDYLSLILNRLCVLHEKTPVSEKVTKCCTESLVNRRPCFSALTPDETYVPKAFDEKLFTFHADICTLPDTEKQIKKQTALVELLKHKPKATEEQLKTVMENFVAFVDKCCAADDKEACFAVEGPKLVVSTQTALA
Test [11] can be described thus: probe aXIP binding to arrayed compounds – biochemical, NeuroSMM set, 635/667 nm fluorescence, primary screen (AID 1119).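 Further: probe is the protein aXip251-270 applied at 1 µg/mL to compound-printed slides; binding of probe to printed compounds measured as 667 nm fluorescence plus signal to noise.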 To be noted: small-molecule microarray, higher = more signal, called active from +8 up or from −8 down.
Test [12] is described as follows: probe aNOTCH3 binding on compound microarray – biochemical, small-molecule microarray, 635/667 nm fluorescence, primary screen (AID 1120).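 Further: probe is a biotin-tagged antibody raised against NOTCH3 rather than NOTCH3 protein; score merges spot fluorescence near 667 nm with spot signal to noise.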 To be noted: higher = more signal.
The nature of test [13]: probe aNOTCH2 binding on compound microarray – biochemical, small-molecule microarray, 635/667 nm fluorescence, primary screen (AID 1121).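 Further: score merges feature fluorescence read at 667 nm with its signal to noise.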 Conditions: higher = more signal.
Test [14] has as its target Carbonic anhydrase 2 (Homo sapiens) (UniProt P00918). As to the kind of experiment: compounds binding carbonic anhydrase 2 – biochemical, small-molecule microarray, Alexa647-labelled CAII, profiling panel (AID 1122). Conditions: CAII-A647 binding fluorescence, higher = more signal.
A short description of test [15]: COS7 lysate on small-molecule microarray, probe aHis, 635 nm (AID 1123).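 Further: z-score combines 667nm fluorescence intensity with signal-to-noise per printed compound spot.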 Conditions: COS7 cell lysate, fluorescence, higher = more signal.
A short description of test [16]: probe aLAP1 signal on lysate-treated microarray – cell lysate, small-molecule microarray, COS7 lysate, primary screen (AID 1124).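 Further: lysate comes from COS7 cells expressing LAP1 and is applied at 0.3 µg/mL; score merges spot fluorescence near 667 nm with signal-to-noise over triplicate slides.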 To be noted: probe aLAP1, fluorescence, higher = more signal.
Another test relates to Sam68 (KHDRBS1). As to the kind of experiment: compounds binding KHDRBS1 protein – biochemical, small-molecule microarray, 635 nm fluorescence, primary screen (AID 1125).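 Further: score merges 667 nm channel intensity with signal to noise over triplicate slides.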 To be noted: higher = more signal.
In test [17] the test system is Chordin-like protein 2 (CHRDL2). As to the kind of experiment: compounds binding chordin-like 2 – biochemical, small-molecule microarray, 635 nm fluorescence, primary screen (AID 1126).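 Further: printed compound slides probed with Chrdl2 protein at 4 µg/mL for 1 h at 4 C; score merges 667 nm emission intensity with signal to noise over three replicate slides.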 Conditions: fluorescence 635 nm, higher = more signal.
Test [18] addresses Concanavalin-A (Canavalia ensiformis) (UniProt P02866). As to the kind of experiment: compounds binding concanavalin A lectin – biochemical, small-molecule microarray, Alexa647 label, 635 nm, artefact control for SMM control protein annotation, primary screen (AID 1127).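 Further: z combines 667 nm emission intensity with signal-to-noise across three replicate slides.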 To be noted: ConA-A647 binding fluorescence, higher = more signal.

Active and inactive are the calls of the source.

Alpha-bungarotoxin (Bungarus multicinctus), sequence (P60615 whole entry, looked up): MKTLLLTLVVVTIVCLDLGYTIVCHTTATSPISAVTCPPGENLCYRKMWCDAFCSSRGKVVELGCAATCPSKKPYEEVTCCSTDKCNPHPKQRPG
Concanavalin-A (Canavalia ensiformis), sequence (P02866 whole entry, looked up): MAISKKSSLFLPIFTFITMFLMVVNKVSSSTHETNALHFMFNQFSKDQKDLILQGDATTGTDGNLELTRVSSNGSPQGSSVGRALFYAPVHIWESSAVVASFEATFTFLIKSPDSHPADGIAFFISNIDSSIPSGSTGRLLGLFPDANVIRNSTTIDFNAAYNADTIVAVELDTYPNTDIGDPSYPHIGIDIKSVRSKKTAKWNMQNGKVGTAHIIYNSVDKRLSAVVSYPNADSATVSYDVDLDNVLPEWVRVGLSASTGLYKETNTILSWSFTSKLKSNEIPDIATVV
Torsin-1A-interacting protein 1 (Homo sapiens), sequence (Q5JTV8 whole entry, looked up): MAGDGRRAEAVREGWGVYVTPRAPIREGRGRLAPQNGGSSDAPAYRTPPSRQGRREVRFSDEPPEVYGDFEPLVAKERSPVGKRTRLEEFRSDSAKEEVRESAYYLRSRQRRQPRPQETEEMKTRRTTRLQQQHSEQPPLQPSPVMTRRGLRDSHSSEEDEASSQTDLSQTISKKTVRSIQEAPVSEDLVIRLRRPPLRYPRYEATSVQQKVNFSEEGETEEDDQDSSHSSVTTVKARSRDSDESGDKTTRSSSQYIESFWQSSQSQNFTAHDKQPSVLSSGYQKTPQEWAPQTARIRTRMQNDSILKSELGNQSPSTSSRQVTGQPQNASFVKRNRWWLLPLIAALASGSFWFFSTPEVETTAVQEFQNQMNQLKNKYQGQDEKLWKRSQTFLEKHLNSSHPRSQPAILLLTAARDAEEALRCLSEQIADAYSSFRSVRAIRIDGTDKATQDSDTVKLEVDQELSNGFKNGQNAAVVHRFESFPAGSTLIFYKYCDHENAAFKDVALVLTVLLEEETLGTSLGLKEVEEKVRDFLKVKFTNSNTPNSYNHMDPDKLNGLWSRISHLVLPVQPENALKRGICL

Consider `C=C(COC)C(=O)CC[C@H](OC(=O)c1ccccc1-c1ccccc1C(=O)O)c1ccc(CO)o1`, for which the composite z-score in [1] is 0.544; in test [3] it was 0.27; in test [4] it was -0.271; in [5], -0.564; in test [6] it was -0.128; in test [7], -0.0553. Moreover, the composite z-score in test [8] was -0.137; in [9], 0.77; in test [10], 0.239; with Albumin (Bos taurus), -0.701; in test [12] it was -0.203; in test [13], -0.14. Moreover, the composite z-score was 0.365 in test [14]; -0.264 in test [15]; 0.134 in test [16]; 0.807 in the test on Sam68 (KHDRBS1); 0.55 in test [17]; 0.332 in [18]. Also, the z-score in [2] was -0.115. For the same compound, the composite Z-score in test [11] was 0.403 (inactive).

`COc1ccc(CCNC(=O)[C@@H]2c3ccccc3C(=O)N(Cc3ccccc3)[C@H]2c2ccc(CO)cc2)cc1`: the composite z-score was 1.43 in test [1]; 0.117 in [3]; -0.0056 in test [4]; -0.904 in test [5]; -0.0512 in test [6]; -0.0813 in [7]. The composite z-score is -0.293 in test [8]; 1.15 in test [9]; 0.36 in [10]; 0.286 with Albumin (Bos taurus); -0.199 in [12]; -0.0562 in test [13]. Moreover, the composite z-score in test [14] was found to be 0.735; in [15], 1.64; in test [16], 1.36; with Sam68 (KHDRBS1), 1.34; in test [17] it was 0.156; in test [18] it was 0.526. In test [2], this compound gave a z-score of -1.17. In addition, in test [11], the composite Z-score is -0.149 (inactive).

Take `O=C1C2C=CC(C(O)c3ccccn3)N(Nc3ccccc3)C2C(=O)N1c1ccccc1` (stereo not given): the composite z-score in [1] is 0.132; in test [3], -0.136; in test [4], 0.167; in [5], -0.0451; in test [6], -0.0758; in test [7], -0.291. In addition, the composite z-score is 0.0373 in test [8]; 0.529 in [9]; 0.31 in [10]; 1.03 with Albumin (Bos taurus); -0.0026 in test [12]; -0.0995 in test [13]. Besides, the composite z-score is 0.824 in test [14]; 0.696 in test [15]; -0.247 in test [16]; -0.419 with Sam68 (KHDRBS1); -0.493 in test [17]; 0.36 in test [18]. For the same compound, the z-score in [2] was determined as 0.819. The composite Z-score in [11] was 0.959 (inactive).

Regarding `Cc1cc(C)c(C(O)C2C=CC3C(=O)N(c4ccccc4)C(=O)C3N2Nc2ccc([N+](=O)[O-])cc2)c(C)c1` (stereo not given), the composite z-score in [1] is 1.44; in test [3], 0.38; in test [4], 1.84; in [5], 0.469; in [6] it was -0.131; in test [7], 0.0328. The composite z-score in test [8] amounted to 1.21; in test [9], 1.29; in [10] it was 2.19; in the test with Albumin (Bos taurus), 1.06; in [12] it was 0.418; in [13], 0.149. Also, the composite z-score in test [14] was 0.643; in test [15], 2.79; in [16] it was 0.893; in the test with Sam68 (KHDRBS1) it was 1.3; in test [17], -0.224; in test [18], 1.19. Further, in [2], the z-score amounted to 0.49. For the same compound, the composite Z-score in test [11] was -0.909 (inactive).

Regarding `O=C(O)[C@@]1(Cc2ccccc2)COC(c2ccc(OCCCO)cc2)=N1`, the composite z-score is 0.0262 in test [1]; -0.714 in test [3]; -0.106 in [4]; 0.0951 in test [5]; -0.217 in [6]; 0.214 in test [7]. For the same compound, the composite z-score in test [8] is 0.0254; in [9], 0.28; in test [10], -0.47; with Albumin (Bos taurus), -0.584; in test [12], -0.197; in test [13], -0.135. For the same compound, the composite z-score in test [14] is 0.844; in test [15] it was 0.502; in [16] it was -0.131; with Sam68 (KHDRBS1), -0.21; in test [17], -0.675; in [18], -0.115. This compound had a z-score in [2] of 0.923. The composite Z-score in test [11] is 0.133 (inactive).

On to `CCOC(=O)C1=CC[C@@H](c2ccc(N(CC)CC)cc2)N(S(=O)(=O)c2ccc(C)cc2)[C@H]1c1ccc([N+](=O)[O-])cc1`, for which the composite z-score in test [1] was 1.24; in test [3], -1.76; in test [4], 0.863; in test [5] it was -0.378; in [6], -0.0472; in [7], -0.0035. In addition, the composite z-score in [8] was 0.587; in test [9], 0.923; in test [10] it was 0.274; with Albumin (Bos taurus), 0.682; in test [12], 0.0116; in test [13], -0.0097. Also, the composite z-score was 0.473 in [14]; -0.507 in [15]; 0.769 in [16]; 0.317 with Sam68 (KHDRBS1); -0.724 in test [17]; 0.588 in test [18]. In test [2], this compound registered a z-score of -0.83. In addition, in test [11], the composite Z-score was 0.38 (inactive).
